Assay outcomes from PubChem BioAssay.
CYP2C9 inhib – human CYP2C9 inhibition; P11712; inhibition, % at 5 µM; CYP2C9 Supersomes, luciferin-H conversion, luminescence; 96,000 compounds, 20% hits;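 active = blocking of liver enzyme CYP2C9 beyond about 50% at 5 µM, limit read from the data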
Target sequence (P11712 whole entry, looked up): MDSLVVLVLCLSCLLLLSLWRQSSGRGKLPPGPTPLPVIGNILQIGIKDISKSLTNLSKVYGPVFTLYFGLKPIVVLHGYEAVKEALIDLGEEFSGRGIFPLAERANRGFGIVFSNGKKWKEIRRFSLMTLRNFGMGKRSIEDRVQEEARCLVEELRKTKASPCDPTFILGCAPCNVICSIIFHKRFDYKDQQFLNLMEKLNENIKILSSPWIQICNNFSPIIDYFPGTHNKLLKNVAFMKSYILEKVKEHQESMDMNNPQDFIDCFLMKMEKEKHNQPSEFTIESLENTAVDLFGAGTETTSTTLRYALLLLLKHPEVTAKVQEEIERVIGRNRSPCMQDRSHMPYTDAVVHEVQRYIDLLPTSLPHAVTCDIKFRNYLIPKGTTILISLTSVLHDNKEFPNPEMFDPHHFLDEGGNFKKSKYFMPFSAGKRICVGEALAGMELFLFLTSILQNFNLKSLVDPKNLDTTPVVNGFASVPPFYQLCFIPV
CYP2C9 act – increases human cytochrome P450 2C9 activity; P11712; recombinant CYP2C9, luciferin-H conversion, luminescence; stronger effect = higher value; factor 1 = untreated enzyme, 0 = blocked; 96,000 compounds, 1.4% hits; activation factor at 5 µM;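 active = activation factor of 2 or more for CYP2C9 at a 5 µM dose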;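 note: 0 = sulfaphenazole-blocked wells and 1 = vehicle-only wells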
CYP2C19 inhib – human CYP2C19 inhibition. P33261. CYP2C19 Supersomes, luciferin-H EGE luminescence, 30 min. inhibition, % at 5 µM. 96,000 compounds, 21% hits;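 active = CYP2C19 inhibition above a set limit at 5 µM in the primary screen, cut at about 50% in these data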;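 note: plate controls were negative control wells for no effect and 2.5 mM tranylcypromine positive control for full effect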
CYP2C19 activ – activators of human cytochrome P450 2C19; 96,000 tested, under 10 active; P33261; recombinant CYP2C19, luciferin-H EGE luminescence; stronger effect = higher value; 0 = fully inhibited enzyme, 1 = untreated enzyme; activation factor at 5 µM;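 active = activation factor of at least 2 at 5 µM in the primary screen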;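 note: 0 = wells with 2.5 mM tranylcypromine and 1 = vehicle-only wells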
PostGolgi ctrl – growth of the yeast control strain, post-Golgi counter-screen; efflux-deficient yeast background strain, growth absorbance A615, 16 h; inhibition, % at 10 µM; 98,000 compounds, 5% hits
PostGolgi yeast – growth inhibition of a yeast mutant, post-Golgi transport screen; post-Golgi transport phenotypic cell assay; 98,000 compounds, 0.9% hits; inhibition, % at 10 µM;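 note: yeast cells grown in 1536-well plates; yeast grown about 18 h at 30C before absorbance read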
* hit, by the source's call; . = no result shown. In the library only some 32% were active in any assay of this set; here they are far more common. Cut-off read from the data, not from the text of the source, unless noted: active = inhibition above about 30%; inactive = the rest.

SMILES | CYP2C9 inhib | CYP2C9 act | CYP2C19 inhib | CYP2C19 activ | PostGolgi ctrl | PostGolgi yeast
COc1ccc(N2CCN(C(=O)c3ccc(OCC4CCCO4)cc3)CC2)cc1 (configuration not stated) | 6 | 0.9 | -22 | 1.2 | -6 | -4
O=C(CCS(=O)(=O)c1ccc(Cl)cc1)Oc1ccc2c(c1)OCO2 | 35 | 0.7 | 24 | 0.8 | 3 | -6
O=C(c1ccccc1-c1nc(-c2ccccc2)no1)N1CCCC1 | . | . | . | . | 10 | 18
Cc1ccccc1OCc1nnc(SCC(=O)NCc2ccccc2)n1C | -41 | 1.4 | 1 | 1 | 14 | -6
Oc1[nH]c2ccccc2c1/C=N/c1nccs1 | 14 | 0.9 | 53* | 0.5 | 13 | 6
COCCCn1ccc(O)c(Cc2ccc(F)cc2)c1=O | 18 | 0.8 | 33 | 0.7 | 10 | 15
COc1ccc(C2C(C#N)=C(N)Oc3cc4c(cc32)OCO4)cc1 (configuration not stated) | 87* | 0.1 | 87* | 0.1 | 17 | 2
O=C(O)C1CCCCC1C(=O)NCCCCc1ccccc1 (configuration not stated) | 44 | 0.6 | 4 | 1 | 0 | -8
COc1ccc(S(=O)(=O)Nc2ccc3ccccc3c2)cc1C | 100* | 0 | 100* | 0 | 6 | 1
CCOC(=O)C1CCCN(C(=O)c2ccco2)C1 (configuration not stated) | 26 | 0.7 | 37 | 0.6 | -2 | -3
S=C(c1ccc(-c2ccc(Cl)cc2)o1)N1CCCCC1 | 80* | 0.2 | 92* | 0.1 | 12 | -1
COc1ccc(C2Nc3ccccc3C(=O)N2c2ccc(C)cc2)cc1Cn1nc(C)c([N+](=O)[O-])c1C (configuration not stated) | 92* | 0.1 | 53* | 0.5 | 9 | -5
Cc1ccc(Cl)cc1N1CCN(C(=O)CN2C(=O)c3cccc4cccc2c34)CC1 | -103 | 2* | 22 | 0.8 | 21 | -3
Cc1ccccc1OCC(=O)NNC(=O)c1ccc(-c2ccccc2)cc1 | -24 | 1.2 | 16 | 0.8 | -2 | 2
CCS(=O)(=O)n1nc(-c2ccco2)nc1SC | 37 | 0.6 | 35 | 0.7 | 25 | -5
Cc1csc(NC(=O)c2cc3c(s2)CCCC3)n1 | 9 | 0.9 | 16 | 0.8 | 10 | 12
COc1cccc2sc(Nc3nc(-c4ccccn4)cs3)nc12 | 4 | 1 | 9 | 0.9 | 87* | 98*
NC(=O)c1ccc(-n2nnnc2Oc2ccccc2)cc1 | 3 | 1 | 22 | 0.8 | 17 | 1
CCCCCCSc1nnc(-c2cnn(-c3ccccc3)c2-n2cccc2)n1C | 61* | 0.4 | 47 | 0.5 | 61* | -10
COc1ccc(C(C)=O)cc1COC(=O)c1ccc(S(=O)(=O)N2CCOCC2)cc1 | 94* | 0.1 | 51* | 0.5 | 12 | 2
Clc1ccc(CNCCC2=CCCCC2)cc1 | 22 | 0.8 | 100* | 0 | 6 | 5
COC(=O)c1ccccc1NC(=O)C1CCCN(S(C)(=O)=O)C1 (configuration not stated) | -30 | 1.3 | 7 | 0.9 | 6 | 18
O=C(NCc1ccccc1)C(c1ccncc1)N(C(=O)c1csnn1)C1CC1 (configuration not stated) | 16 | 0.8 | 45 | 0.6 | 17 | -6
O=C(C[n+]1cccc(NC(=O)c2ccccc2)c1)c1ccc(NC(=O)c2ccccc2)cc1 | 4 | 1 | 13 | 0.9 | 5 | -17
COc1ccc(C(O)CNc2ccc(C)cc2)cc1 (configuration not stated) | 16 | 0.8 | 92* | 0.1 | -7 | -1
CCn1c(SCC(=O)c2[nH]c(C)c(C(C)=O)c2C)nnc1-c1cccs1 | 29 | 0.7 | 64* | 0.4 | 0 | -6
CCn1c2ccccc2c2cc(NC(C)=O)ccc21 | 30 | 0.7 | 98* | 0 | 13 | -5
Cc1nnc(SCC(=O)Nc2ccc(Cl)cn2)n1Cc1ccccc1 | 5 | 0.9 | 18 | 0.8 | 1 | -2
CC(OC(=O)c1cccs1)C(=O)NCc1ccc2c(c1)OCO2 (configuration not stated) | 67* | 0.3 | 38 | 0.6 | 11 | 0
